Test results: PubChem BioAssay (NCATS)
Results filed as inconclusive are left out. The source made the active and inactive calls. Calls come from the whole dose curve; as a rule, active = well fitted curve in the direction sought with a large enough effect; inconclusive = small, poorly fitted or top-dose-only effect, or another doubt; inactive = no such curve, though single readings can be large; an effect the other way counts as inactive or inconclusive.

What was measured:
[1] = Quantitative High-Throughput drug screen in 47 multiple myeloma cell lines against the NCATS MIPE library collection: KMS26_JCRB cell viability assay (AID 1918975); note: nearly all actives have a fitted effect of over 45% in size
Summary of the method: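 We plated 500 myeloma cells per well, pinned in MIPE 4.0 compounds, and incubated for 48 hours at 37C. ATP was then quantified with CellTiter-Glo, with DMSO and media-only wells defining 100% and 0%.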

[2] = Quantitative High-Throughput drug screen in 47 multiple myeloma cell lines against the NCATS MIPE library collection: MMM1_PLB cell viability assay (AID 1918976); note: nearly all actives have a fitted effect of over 35% in size
Summary of the method: (§1)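 500 cells/well per myeloma line exposed to pinned MIPE 4.0 compounds for 48 h at 37 °C, 5% CO2. Viability read as ATP by CellTiter-Glo luminescence, normalised to DMSO-only (100%) and media-only (0%) wells.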

[3] = Quantitative High-Throughput drug screen in 47 multiple myeloma cell lines against the NCATS MIPE library collection: MOLP8_DSMZ cell viability assay (AID 1918977); note: nearly all actives have a fitted effect of over 45% in size
Summary of the method: as §1

[4] = Quantitative High-Throughput drug screen in 47 multiple myeloma cell lines against the NCATS MIPE library collection: NCIH929_DSMZ cell viability assay (AID 1918978); note: nearly all actives have a fitted effect of over 35% in size
Summary of the method: as §1

[5] = Quantitative High-Throughput drug screen in 47 multiple myeloma cell lines against the NCATS MIPE library collection: OCIMY1_PLB cell viability assay (AID 1918979); note: nearly all actives have a fitted effect of over 35% in size
Summary of the method: as §1

[6] = Quantitative High-Throughput drug screen in 47 multiple myeloma cell lines against the NCATS MIPE library collection: MM1S_ATCC cell viability assay (AID 1918980); note: nearly all actives have a fitted effect of over 45% in size
Summary of the method: as §1

[7] = Quantitative High-Throughput drug screen in 47 multiple myeloma cell lines against the NCATS MIPE library collection: MM1R_ATCC cell viability assay (AID 1918981); note: nearly all actives have a fitted effect of over 35% in size
Summary of the method: as §1

[8] = Quantitative High-Throughput drug screen in 47 multiple myeloma cell lines against the NCATS MIPE library collection: KMS28PE_JCRB cell viability assay (AID 1918983); note: nearly all actives have a fitted effect of over 35% in size
Summary of the method: as §1

[9] = Quantitative High-Throughput drug screen in 47 multiple myeloma cell lines against the NCATS MIPE library collection: L363_DSMZ cell viability assay (AID 1918984); note: nearly all actives have a fitted effect of over 40% in size
Summary of the method: as §1

[10] = Quantitative High-Throughput drug screen in 47 multiple myeloma cell lines against the NCATS MIPE library collection: LP1_DSMZ cell viability assay (AID 1918982); note: nearly all actives have a fitted effect of over 35% in size
Summary of the method: as §1

Measured: Potency
Potency is the fitted concentration of half-maximal effect.

c1nc2nc(Nc3ccc(N4CCOCC4)cc3)nc(NC3CCCCC3)c2[nH]1
active: [1] 16600 nM | [2] 10500 nM | [3] 8330 nM | [4] 3720 nM | [5] 16600 nM | [6] 5900 nM | [7] 14800 nM | [8] 16600 nM | [9] 5260 nM

CCC1=C[C@@H]2CN(C1)Cc1c([nH]c3ccccc13)[C@@](C(=O)OC)(c1cc3c(cc1OC)N(C)[C@@H]1[C@@](O)(C(=O)OC)[C@H](OC(C)=O)[C@]4(CC)C=CCN5CC[C@]31[C@@H]54)C2
active: [1] 2960 nM | [2] 1870 nM | [3] 33.2 nM | [4] 2090 nM | [5] 2090 nM | [6] 372 nM | [7] 187 nM | [10] 33.2 nM | [8] 20.9 nM

O=C(NC1CCNCC1)c1[nH]ncc1NC(=O)c1c(Cl)cccc1Cl
active: [1] 187 nM | [2] 418 nM | [3] 148 nM | [4] 418 nM | [5] 2640 nM | [6] 105 nM | [7] 296 nM | [8] 235 nM | [9] 469 nM

CCCCc1nc2cc(C=CC(=O)NO)ccc2n1CCN(CC)CC
active: [1] 526 nM | [2] 418 nM | [3] 132 nM | [4] 935 nM | [5] 1660 nM | [6] 526 nM | [7] 235 nM | [10] 74.3 nM | [8] 526 nM

COc1cc2nccc(Oc3ccc(NC(=O)C4(C(=O)Nc5ccc(F)cc5)CC4)cc3)c2cc1OC
active: [1] 23500 nM | [2] 2350 nM | [3] 14800 nM | [4] 16600 nM | [5] 26400 nM | [6] 590 nM | [7] 1870 nM | [10] 20900 nM

O=C(c1ccc(Nc2nccc(-c3cc4ccccc4s3)n2)cc1)N1CCC(N2CCCC2)CC1
active: [1] 16600 nM | [2] 20900 nM | [3] 13200 nM | [4] 5900 nM | [5] 20900 nM | [6] 20900 nM | [7] 16600 nM | [10] 20900 nM | [8] 16600 nM | [9] 1480 nM

CC(C)(C)c1cnc(CSc2cnc(NC(=O)C3CCNCC3)s2)o1
active: [1] 148 nM | [2] 105 nM | [3] 83.3 nM | [4] 264 nM | [5] 1660 nM | [6] 66.2 nM | [7] 105 nM | [10] 105 nM | [8] 132 nM | [9] 166 nM

CC(C)c1cnn2c(NCc3ccccc3)cc(N[C@@H](CO)[C@H](O)CO)nc12
active: [1] 296 nM | [2] 332 nM | [3] 166 nM | [4] 166 nM | [6] 235 nM | [7] 235 nM | [10] 264 nM | [8] 296 nM | [9] 148 nM

O=C(Cc1ccc(-c2ccc(OCCN3CCOCC3)cc2)cn1)NCc1ccccc1
active: [1] 83.3 nM | [2] 14800 nM | [3] 83.3 nM | [4] 93.5 nM | [6] 132 nM | [7] 187 nM | [10] 41.8 nM | [8] 46.9 nM | [9] 14.8 nM

COc1ccc(-c2cc3c(C)nc(N)nc3n(C3CCC(OCCO)CC3)c2=O)cn1 (centres undefined)
active: [1] 148 nM | [2] 14.8 nM | [3] 37.2 nM | [4] 9.3 nM | [6] 37.2 nM | [7] 14.8 nM | [10] 14.8 nM | [8] 33.2 nM | [9] 10.5 nM

C[C@@H](Oc1cc(-c2cnn(C3CCNCC3)c2)cnc1N)c1c(Cl)ccc(F)c1Cl
active: [1] 14800 nM | [2] 9350 nM | [3] 13200 nM | [4] 3320 nM | [5] 20900 nM | [6] 18700 nM | [10] 14800 nM | [8] 11800 nM | [9] 4690 nM

N#CCNC(=O)c1ccc(-c2ccnc(Nc3ccc(N4CCOCC4)cc3)n2)cc1
active: [1] 18700 nM | [2] 18700 nM | [3] 11800 nM | [4] 9350 nM | [6] 18700 nM | [7] 9350 nM | [10] 20900 nM | [8] 18700 nM

O=C(CCCCCCNC(=O)c1cnc(N(c2ccccc2)c2ccccc2)nc1)NO
active: [1] 5260 nM | [2] 5260 nM | [3] 4180 nM | [4] 5900 nM | [5] 13200 nM | [6] 6620 nM | [7] 3720 nM | [8] 7430 nM | [9] 4690 nM

O=C(Nc1cn[nH]c1-c1nc2ccc(CN3CCOCC3)cc2[nH]1)NC1CC1
active: [1] 4690 nM | [2] 5900 nM | [3] 2640 nM | [4] 1180 nM | [5] 10500 nM | [6] 1870 nM | [10] 4690 nM | [8] 7430 nM | [9] 2640 nM

Nc1nccc(Oc2ccc(NC(=O)c3c[nH]cc(-c4ccc(F)cc4)c3=O)cc2F)c1Cl
active: [1] 33200 nM | [2] 23500 nM | [3] 20900 nM | [4] 20900 nM | [6] 1180 nM | [7] 2350 nM | [10] 18700 nM | [8] 37200 nM

Cc1nc(N)ncc1-c1nc(N2CCOCC2)c2sc(C(C)(C)O)cc2n1
active: [1] 526 nM | [2] 148 nM | [3] 118 nM | [4] 52.6 nM | [5] 105 nM | [6] 743 nM | [7] 1320 nM | [8] 118 nM | [9] 74.3 nM

CCn1nnc2c(N3CCOCC3)nc(-c3ccc(NC(=O)Nc4ccc(C(=O)N5CCN(C)CC5)cc4)cc3)nc21
active: [1] 41.8 nM | [2] 33.2 nM | [3] 3.7 nM | [4] 6.6 nM | [5] 5260 nM | [6] 33.2 nM | [10] 46.9 nM | [8] 5.9 nM

COc1cc2c(NC3CCN(C(C)C)CC3)nc(C3CCCCC3)nc2cc1OCCCN1CCCC1
active: [1] 6620 nM | [2] 6620 nM | [3] 7430 nM | [4] 5260 nM | [5] 7430 nM | [6] 4180 nM | [10] 5260 nM | [8] 16600 nM | [9] 5260 nM

CN1CCC(CNc2ccc3ncc(-c4cccc(OC(F)(F)F)c4)n3n2)CC1
active: [1] 18700 nM | [2] 18700 nM | [3] 18700 nM | [4] 7430 nM | [5] 20900 nM | [6] 7430 nM | [10] 26400 nM | [8] 18700 nM | [9] 7430 nM

COc1cccc2c(NCc3ccccc3)nc(-n3c(N)nc4ccccc43)nc12
active: [1] 4690 nM | [2] 5900 nM | [3] 3320 nM | [4] 3320 nM | [5] 7430 nM | [6] 5260 nM | [7] 5900 nM | [8] 8330 nM | [9] 1320 nM

O=C(Nc1cc(C(F)(F)F)cc(C(F)(F)F)c1)c1cc(Cl)ccc1O
active: [1] 1180 nM | [2] 296 nM | [3] 1480 nM | [4] 1480 nM | [5] 3320 nM | [6] 590 nM | [8] 1660 nM | [9] 833 nM

COC(=O)Nc1nc2ccc(C(=O)c3ccc(F)cc3)cc2[nH]1
active: [1] 5260 nM | [2] 11800 nM | [3] 418 nM | [4] 743 nM | [5] 662 nM | [7] 833 nM | [10] 935 nM | [8] 1660 nM

CC[C@@H]1C(=O)N(C)c2cnc(Nc3ccc(C(=O)NC4CCC(N5CCN(CC6CC6)CC5)CC4)cc3OC)nc2N1C(C)C (some centres undefined)
active: [1] 5260 nM | [2] 7430 nM | [3] 3720 nM | [4] 1320 nM | [5] 264 nM | [6] 1320 nM | [8] 209 nM | [9] 14.8 nM

CC(C)c1ccc(Cn2ccc3c4c(N)nc(NC5CC5)nc4ccc32)cc1
active: [1] 10500 nM | [2] 16600 nM | [3] 13200 nM | [4] 13200 nM | [6] 10500 nM | [7] 9350 nM | [10] 4690 nM | [8] 9350 nM | [9] 469 nM

Cc1ccc(-c2ncn(-c3ccc(Nc4nccc(-c5cccc(N6CCOCC6)c5)n4)cc3)n2)cn1
active: [1] 469 nM | [2] 2350 nM | [3] 93.5 nM | [4] 264 nM | [5] 662 nM | [6] 148 nM | [10] 132 nM | [8] 148 nM | [9] 74.3 nM

Nc1ccccc1NC(=O)c1ccc(CNC(=O)OCc2cccnc2)cc1
active: [1] 4690 nM | [2] 4690 nM | [3] 1480 nM | [4] 1320 nM | [6] 935 nM | [7] 833 nM | [10] 1660 nM | [8] 2350 nM | [9] 418 nM

COCCn1c2c([n+](Cc3cnccn3)c1C)C(=O)c1ccccc1C2=O
active: [1] 14.8 nM | [2] 16.6 nM | [3] 23.5 nM | [4] 33.2 nM | [5] 26.4 nM | [6] 3.7 nM | [8] 26.4 nM

O=C(C=Cc1cccc(S(=O)(=O)Nc2ccccc2)c1)NO
active: [1] 8550 nM | [2] 10800 nM | [3] 2410 nM | [4] 3030 nM | [6] 1910 nM | [7] 1210 nM | [10] 2700 nM | [8] 3820 nM | [9] 855 nM

CCc1c2c(nc3ccc(O)cc13)-c1cc3c(c(=O)n1C2)COC(=O)[C@]3(O)CC
active: [1] 2350 nM | [2] 833 nM | [3] 166 nM | [4] 46.9 nM | [5] 590 nM | [6] 11.8 nM | [10] 662 nM | [8] 166 nM | [9] 590 nM
